# Unmarked numbers belong to inactive results.
# Columns and labels:
# Assay in all cases: log2 ratio of Biotin-Ahx-Ub-VS probe labelling (fragment/DMSO); higher = less target engagement (more negative = stronger competition), active = hit call of the paper (q ≤ 0.05, log2 ratio ≤ -1)
# Details in all cases: compound concentration: 200 uM; treatment time: 3 h
# USP42 = molecular target: T1, USP42 (UniProt Q9H9J4)
# T1 sequence (whole entry): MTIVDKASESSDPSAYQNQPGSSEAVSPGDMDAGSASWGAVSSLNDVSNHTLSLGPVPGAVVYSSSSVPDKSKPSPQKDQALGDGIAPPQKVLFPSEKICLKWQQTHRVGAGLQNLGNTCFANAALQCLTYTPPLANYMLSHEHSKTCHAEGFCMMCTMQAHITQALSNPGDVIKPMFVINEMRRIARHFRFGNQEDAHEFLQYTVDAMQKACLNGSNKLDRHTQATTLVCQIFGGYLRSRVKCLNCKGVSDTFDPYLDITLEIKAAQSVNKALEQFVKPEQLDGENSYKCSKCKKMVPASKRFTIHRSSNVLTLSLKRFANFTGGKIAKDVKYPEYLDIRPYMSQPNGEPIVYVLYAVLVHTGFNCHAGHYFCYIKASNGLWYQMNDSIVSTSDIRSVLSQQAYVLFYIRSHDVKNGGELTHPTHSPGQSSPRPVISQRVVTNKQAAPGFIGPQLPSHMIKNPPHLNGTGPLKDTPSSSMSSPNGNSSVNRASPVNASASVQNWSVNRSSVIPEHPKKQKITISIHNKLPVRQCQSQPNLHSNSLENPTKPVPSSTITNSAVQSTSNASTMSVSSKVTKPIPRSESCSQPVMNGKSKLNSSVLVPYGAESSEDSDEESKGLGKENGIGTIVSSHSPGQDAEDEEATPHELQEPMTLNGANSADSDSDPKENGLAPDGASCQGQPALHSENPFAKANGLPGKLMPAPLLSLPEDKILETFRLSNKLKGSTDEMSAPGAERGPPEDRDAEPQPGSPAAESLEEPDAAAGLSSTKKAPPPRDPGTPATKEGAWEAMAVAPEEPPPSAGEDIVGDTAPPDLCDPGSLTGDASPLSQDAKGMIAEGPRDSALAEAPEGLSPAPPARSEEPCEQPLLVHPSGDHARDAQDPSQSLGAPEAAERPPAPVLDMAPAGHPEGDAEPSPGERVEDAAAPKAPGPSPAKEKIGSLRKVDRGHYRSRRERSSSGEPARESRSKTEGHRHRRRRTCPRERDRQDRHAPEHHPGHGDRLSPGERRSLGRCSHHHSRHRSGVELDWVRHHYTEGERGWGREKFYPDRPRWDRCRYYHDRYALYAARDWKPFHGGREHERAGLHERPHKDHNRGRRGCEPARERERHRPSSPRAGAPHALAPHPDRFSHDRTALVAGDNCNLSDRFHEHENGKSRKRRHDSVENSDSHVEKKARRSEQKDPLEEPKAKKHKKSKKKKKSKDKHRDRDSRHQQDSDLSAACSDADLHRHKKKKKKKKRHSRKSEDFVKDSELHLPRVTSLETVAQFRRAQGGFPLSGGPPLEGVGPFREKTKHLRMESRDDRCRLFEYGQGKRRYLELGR
# Method in brief: (§1)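 Average log2 ratios of fragment over vehicle were obtained by unpaired t-test from global-median-normalised Spectronaut label-free quantities. Proteins with ≥2 unique peptides were included. HEK293T lysate (495 µg per sample) was treated in triplicate with fragment at 200 µM or vehicle for 3 h, then with Biotin-Ahx-Ub-VS at 0.5 µM final for 1 h, and labelled DUBs were NeutrAvidin-enriched and run by diaPASEF LC-MS/MS.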
# USP46 = USP46 (UniProt P62068)
# Method in brief: as §1
# USP47 = molecular target: T2, USP47 (UniProt Q96K76)
# T2 sequence (whole entry): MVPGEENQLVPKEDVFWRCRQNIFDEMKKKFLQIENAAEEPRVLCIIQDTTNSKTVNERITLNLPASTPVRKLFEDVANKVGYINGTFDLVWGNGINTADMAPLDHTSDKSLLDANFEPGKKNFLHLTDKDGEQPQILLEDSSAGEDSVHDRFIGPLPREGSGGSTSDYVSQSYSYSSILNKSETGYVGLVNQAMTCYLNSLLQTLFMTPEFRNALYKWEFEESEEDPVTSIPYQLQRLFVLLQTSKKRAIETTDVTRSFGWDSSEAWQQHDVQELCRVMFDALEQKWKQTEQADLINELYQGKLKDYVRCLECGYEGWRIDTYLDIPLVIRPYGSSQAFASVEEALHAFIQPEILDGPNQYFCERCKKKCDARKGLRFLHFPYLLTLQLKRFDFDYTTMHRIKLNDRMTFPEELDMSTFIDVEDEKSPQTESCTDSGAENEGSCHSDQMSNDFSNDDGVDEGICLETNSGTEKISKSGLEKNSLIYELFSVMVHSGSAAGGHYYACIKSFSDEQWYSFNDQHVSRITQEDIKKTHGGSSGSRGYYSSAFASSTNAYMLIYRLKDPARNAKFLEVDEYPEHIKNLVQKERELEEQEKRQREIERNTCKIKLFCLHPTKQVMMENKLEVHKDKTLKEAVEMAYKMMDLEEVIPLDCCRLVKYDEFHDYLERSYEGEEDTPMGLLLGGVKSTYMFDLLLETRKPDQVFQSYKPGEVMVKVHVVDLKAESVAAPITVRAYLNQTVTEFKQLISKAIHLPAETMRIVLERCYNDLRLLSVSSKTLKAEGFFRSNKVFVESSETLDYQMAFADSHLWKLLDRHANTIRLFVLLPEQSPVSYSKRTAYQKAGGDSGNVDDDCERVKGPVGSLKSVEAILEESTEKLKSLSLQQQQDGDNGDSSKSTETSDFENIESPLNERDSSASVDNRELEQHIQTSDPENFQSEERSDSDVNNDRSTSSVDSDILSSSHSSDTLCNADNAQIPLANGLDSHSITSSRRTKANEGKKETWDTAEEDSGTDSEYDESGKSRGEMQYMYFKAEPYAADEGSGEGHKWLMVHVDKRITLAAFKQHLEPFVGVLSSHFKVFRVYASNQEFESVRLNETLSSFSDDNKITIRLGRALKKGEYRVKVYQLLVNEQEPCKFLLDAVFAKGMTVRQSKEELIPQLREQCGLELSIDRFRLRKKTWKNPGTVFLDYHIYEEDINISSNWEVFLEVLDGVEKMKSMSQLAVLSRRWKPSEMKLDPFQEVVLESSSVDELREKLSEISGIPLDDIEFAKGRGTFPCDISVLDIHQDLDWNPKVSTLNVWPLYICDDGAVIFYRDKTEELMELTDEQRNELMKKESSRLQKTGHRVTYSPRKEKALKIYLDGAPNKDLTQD
# Method in brief: as §1
# USP48 = molecular target: T3, USP48 (UniProt Q86UV5)
# T3 sequence (whole entry): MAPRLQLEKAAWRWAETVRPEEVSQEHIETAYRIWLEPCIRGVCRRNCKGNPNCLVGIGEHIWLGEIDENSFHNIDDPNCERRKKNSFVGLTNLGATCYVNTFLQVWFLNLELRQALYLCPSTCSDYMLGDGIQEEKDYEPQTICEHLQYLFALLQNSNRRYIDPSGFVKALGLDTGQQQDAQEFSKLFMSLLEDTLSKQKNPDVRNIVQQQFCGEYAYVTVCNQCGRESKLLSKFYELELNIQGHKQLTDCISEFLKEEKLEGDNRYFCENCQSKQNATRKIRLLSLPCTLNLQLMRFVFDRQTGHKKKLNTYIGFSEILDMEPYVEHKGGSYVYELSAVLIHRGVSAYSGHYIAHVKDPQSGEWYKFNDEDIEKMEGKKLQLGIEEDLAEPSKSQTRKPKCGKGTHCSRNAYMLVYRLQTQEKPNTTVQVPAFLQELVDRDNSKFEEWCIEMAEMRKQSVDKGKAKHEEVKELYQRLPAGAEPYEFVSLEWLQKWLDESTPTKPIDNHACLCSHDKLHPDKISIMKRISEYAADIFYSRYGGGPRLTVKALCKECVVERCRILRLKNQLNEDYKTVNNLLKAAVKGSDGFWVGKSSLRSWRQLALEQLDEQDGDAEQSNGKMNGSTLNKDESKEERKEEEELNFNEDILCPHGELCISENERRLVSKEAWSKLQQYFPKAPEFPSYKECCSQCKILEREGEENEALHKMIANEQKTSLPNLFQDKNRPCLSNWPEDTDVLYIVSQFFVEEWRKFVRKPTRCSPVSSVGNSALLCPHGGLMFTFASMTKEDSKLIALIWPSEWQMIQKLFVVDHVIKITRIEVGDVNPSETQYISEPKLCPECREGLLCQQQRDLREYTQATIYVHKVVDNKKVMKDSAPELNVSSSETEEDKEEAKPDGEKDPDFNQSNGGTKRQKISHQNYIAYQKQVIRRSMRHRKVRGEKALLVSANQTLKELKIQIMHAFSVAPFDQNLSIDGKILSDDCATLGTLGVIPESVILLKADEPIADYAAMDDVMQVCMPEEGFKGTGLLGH
# Method in brief: as §1
# USP5 = molecular target: T4, USP5 (UniProt P45974)
# T4 sequence (whole entry): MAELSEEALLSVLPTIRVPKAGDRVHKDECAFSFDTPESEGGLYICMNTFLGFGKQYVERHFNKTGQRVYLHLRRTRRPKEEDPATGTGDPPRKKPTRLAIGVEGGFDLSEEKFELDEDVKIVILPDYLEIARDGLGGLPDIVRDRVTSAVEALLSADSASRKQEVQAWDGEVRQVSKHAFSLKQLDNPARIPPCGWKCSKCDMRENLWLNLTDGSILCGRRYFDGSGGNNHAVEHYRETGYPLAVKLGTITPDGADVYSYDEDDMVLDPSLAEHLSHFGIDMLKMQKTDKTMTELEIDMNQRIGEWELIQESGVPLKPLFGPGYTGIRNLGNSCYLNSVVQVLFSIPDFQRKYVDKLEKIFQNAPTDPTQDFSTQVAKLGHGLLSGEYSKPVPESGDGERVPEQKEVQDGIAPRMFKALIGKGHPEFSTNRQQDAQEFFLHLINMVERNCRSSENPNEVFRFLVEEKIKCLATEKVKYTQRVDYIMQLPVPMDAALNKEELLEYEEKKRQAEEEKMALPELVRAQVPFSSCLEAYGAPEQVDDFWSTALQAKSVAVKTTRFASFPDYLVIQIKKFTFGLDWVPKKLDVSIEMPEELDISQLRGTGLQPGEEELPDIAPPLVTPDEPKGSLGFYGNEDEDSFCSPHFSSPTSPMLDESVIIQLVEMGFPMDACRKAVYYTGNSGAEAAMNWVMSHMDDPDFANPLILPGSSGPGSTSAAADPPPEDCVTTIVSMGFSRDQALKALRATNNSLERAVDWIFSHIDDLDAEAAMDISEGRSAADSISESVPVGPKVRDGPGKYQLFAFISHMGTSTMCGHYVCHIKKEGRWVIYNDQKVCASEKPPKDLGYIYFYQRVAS
# Method in brief: as §1
# USP54 = USP54 (UniProt Q70EL1)
# Method in brief: as §1
# USP7 = USP7 (UniProt Q93009)
# Method in brief: as §1
# USP8 = molecular target: T5, USP8 (UniProt P40818)
# T5 sequence (whole entry): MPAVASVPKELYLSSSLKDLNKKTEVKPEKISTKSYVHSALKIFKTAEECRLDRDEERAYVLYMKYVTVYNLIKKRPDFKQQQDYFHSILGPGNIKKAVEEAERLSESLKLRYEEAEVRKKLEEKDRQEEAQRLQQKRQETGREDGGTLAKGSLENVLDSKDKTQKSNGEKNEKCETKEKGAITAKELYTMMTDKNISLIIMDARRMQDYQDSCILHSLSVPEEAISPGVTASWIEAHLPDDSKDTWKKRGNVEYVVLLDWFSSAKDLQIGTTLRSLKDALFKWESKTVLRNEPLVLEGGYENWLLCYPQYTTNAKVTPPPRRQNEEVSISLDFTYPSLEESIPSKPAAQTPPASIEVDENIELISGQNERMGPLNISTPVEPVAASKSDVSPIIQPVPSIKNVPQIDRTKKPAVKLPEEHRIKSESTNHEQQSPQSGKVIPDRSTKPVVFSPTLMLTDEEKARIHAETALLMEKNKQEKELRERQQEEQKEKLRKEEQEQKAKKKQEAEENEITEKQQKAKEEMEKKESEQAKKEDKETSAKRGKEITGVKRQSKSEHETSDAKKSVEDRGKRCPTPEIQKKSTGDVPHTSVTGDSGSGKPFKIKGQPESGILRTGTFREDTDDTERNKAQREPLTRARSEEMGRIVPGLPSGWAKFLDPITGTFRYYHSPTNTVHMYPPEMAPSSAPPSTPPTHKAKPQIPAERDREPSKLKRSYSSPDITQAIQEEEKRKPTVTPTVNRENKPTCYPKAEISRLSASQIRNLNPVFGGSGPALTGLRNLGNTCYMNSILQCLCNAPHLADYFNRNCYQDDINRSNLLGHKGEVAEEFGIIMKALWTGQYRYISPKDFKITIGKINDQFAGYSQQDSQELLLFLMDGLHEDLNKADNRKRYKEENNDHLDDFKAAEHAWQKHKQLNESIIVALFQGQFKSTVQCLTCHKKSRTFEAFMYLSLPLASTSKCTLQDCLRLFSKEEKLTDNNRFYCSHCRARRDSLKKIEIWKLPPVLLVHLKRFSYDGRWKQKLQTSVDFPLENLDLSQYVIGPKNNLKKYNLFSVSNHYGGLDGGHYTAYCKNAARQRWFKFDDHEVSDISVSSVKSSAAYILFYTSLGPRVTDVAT
# Method in brief: as §1
# USP9X = USP9X (UniProt Q93008)
# Method in brief: as §1
# UniProt O00487 = molecular target: UniProt O00487
# Method in brief: as §1
# UniProt O00487, sequence (O00487 whole entry): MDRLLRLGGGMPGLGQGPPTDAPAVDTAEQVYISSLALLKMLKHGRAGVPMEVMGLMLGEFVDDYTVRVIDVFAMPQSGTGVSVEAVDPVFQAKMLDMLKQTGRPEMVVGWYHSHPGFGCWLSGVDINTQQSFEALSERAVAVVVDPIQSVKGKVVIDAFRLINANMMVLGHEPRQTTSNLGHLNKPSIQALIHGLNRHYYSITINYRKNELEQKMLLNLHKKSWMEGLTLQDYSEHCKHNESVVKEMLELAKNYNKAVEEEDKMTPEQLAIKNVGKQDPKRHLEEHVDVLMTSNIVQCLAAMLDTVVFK
# USP46, sequence (P62068 whole entry): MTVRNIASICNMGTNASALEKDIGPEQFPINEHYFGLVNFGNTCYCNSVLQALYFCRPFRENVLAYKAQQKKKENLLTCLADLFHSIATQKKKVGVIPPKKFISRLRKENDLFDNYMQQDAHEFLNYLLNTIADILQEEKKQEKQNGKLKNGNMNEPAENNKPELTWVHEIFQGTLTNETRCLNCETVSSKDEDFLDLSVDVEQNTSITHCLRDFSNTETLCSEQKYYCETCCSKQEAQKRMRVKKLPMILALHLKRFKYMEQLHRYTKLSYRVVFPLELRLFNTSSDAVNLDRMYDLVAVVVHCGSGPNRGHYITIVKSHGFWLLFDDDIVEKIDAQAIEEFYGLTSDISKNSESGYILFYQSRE
# USP9X, sequence (Q93008 whole entry): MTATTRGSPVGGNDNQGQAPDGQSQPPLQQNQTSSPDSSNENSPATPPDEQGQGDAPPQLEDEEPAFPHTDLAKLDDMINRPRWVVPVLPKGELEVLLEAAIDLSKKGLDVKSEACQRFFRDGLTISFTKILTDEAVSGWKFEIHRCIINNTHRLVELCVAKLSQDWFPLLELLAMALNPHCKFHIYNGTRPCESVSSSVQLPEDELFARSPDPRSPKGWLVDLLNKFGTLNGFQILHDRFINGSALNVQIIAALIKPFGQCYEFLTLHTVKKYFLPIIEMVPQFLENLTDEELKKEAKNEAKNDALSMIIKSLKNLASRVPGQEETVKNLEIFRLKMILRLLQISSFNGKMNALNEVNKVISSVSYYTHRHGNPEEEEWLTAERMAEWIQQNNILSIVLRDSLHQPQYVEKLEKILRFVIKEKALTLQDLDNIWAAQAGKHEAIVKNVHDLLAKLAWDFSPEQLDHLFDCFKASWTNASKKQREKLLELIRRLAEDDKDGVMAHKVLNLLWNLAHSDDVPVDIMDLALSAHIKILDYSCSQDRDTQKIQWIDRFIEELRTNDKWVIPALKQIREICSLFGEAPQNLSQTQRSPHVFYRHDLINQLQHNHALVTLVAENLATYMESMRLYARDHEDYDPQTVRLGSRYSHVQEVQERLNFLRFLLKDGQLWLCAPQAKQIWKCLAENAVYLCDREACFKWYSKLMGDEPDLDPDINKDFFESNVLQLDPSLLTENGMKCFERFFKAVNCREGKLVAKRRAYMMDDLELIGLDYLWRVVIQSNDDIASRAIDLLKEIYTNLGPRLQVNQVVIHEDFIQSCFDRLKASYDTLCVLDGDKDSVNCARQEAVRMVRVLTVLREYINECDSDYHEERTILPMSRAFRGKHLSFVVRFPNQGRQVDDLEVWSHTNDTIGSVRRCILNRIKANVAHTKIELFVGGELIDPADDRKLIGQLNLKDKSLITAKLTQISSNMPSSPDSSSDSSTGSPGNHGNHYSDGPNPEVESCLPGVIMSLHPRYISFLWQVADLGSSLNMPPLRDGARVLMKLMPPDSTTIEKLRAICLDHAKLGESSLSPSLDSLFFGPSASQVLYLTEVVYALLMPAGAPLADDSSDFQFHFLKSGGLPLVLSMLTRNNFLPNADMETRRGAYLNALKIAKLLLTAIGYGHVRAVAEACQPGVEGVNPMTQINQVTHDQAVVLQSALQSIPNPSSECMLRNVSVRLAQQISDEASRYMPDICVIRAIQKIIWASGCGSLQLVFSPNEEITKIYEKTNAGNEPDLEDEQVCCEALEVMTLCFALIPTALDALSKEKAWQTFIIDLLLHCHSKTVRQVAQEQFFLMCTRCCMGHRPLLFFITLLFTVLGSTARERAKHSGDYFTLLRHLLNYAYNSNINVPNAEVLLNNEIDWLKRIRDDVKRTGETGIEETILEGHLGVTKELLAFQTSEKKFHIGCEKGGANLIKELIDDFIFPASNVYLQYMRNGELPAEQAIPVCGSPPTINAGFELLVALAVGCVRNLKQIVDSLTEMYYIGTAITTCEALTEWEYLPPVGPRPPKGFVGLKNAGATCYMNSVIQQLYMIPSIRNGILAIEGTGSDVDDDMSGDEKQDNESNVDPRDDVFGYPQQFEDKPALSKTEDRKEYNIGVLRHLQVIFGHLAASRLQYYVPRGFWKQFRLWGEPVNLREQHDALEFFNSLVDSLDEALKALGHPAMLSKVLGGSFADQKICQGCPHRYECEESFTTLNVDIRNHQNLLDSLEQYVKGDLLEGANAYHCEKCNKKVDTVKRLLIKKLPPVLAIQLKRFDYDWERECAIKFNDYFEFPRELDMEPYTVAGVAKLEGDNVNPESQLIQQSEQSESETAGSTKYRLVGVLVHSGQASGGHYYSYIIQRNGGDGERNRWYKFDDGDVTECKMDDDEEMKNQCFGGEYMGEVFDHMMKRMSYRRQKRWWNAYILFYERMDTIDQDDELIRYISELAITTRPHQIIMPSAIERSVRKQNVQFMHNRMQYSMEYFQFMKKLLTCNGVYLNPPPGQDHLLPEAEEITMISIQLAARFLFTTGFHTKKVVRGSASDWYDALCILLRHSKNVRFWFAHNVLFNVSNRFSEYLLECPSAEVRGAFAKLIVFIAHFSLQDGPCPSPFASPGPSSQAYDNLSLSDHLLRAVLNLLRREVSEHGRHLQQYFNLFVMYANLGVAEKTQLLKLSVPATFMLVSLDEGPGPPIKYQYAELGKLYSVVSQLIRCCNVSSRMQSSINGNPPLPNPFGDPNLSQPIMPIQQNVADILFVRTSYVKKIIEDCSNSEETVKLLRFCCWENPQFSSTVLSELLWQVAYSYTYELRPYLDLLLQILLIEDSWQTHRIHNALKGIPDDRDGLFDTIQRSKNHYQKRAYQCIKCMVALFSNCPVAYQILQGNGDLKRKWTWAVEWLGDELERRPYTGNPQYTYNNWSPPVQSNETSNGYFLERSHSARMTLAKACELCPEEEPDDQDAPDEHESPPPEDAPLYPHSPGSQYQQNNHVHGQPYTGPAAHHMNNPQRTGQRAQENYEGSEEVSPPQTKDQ
# USP7, sequence (Q93009 whole entry, looked up): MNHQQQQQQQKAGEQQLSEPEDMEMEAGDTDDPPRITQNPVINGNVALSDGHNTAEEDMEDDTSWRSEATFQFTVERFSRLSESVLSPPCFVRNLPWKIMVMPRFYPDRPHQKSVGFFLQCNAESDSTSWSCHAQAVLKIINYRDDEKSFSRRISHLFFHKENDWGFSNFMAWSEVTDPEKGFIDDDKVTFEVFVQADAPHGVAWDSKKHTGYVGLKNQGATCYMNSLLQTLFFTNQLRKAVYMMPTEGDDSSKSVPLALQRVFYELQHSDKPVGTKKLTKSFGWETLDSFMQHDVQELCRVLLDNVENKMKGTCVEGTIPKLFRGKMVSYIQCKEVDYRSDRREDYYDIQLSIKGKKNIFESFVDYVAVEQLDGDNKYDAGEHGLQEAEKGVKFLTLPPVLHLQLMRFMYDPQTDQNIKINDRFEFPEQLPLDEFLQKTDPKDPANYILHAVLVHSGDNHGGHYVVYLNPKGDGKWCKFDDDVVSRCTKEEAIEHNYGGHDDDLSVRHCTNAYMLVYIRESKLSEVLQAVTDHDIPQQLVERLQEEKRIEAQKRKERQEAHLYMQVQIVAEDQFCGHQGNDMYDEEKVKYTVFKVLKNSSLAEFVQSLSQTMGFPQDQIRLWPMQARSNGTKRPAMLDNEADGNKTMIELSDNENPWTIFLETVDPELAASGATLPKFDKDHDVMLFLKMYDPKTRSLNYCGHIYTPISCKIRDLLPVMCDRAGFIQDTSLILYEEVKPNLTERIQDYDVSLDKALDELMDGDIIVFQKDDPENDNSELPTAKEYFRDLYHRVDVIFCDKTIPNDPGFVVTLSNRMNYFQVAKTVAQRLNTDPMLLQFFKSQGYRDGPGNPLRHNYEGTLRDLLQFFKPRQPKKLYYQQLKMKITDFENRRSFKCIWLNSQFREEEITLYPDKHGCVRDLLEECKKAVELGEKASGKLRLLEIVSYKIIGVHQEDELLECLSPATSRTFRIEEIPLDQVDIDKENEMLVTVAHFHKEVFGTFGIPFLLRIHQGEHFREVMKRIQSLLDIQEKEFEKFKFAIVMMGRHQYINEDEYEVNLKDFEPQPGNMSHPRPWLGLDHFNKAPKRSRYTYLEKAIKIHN
smiles,measurement,setting,value
COc1cccc(CN(C)C(=O)CCl)c1,log2 ratio of Biotin-Ahx-Ub-VS probe labelling,USP42,-0.309
same,log2 ratio of Biotin-Ahx-Ub-VS probe labelling,USP46,-0.0667
same,log2 ratio of Biotin-Ahx-Ub-VS probe labelling,USP47,-0.35
same,log2 ratio of Biotin-Ahx-Ub-VS probe labelling,USP48,-0.935
same,log2 ratio of Biotin-Ahx-Ub-VS probe labelling,USP5,0.462
same,log2 ratio of Biotin-Ahx-Ub-VS probe labelling,USP54,0.00406
same,log2 ratio of Biotin-Ahx-Ub-VS probe labelling,USP7,-1.43 (active)
same,log2 ratio of Biotin-Ahx-Ub-VS probe labelling,USP8,0.148
same,log2 ratio of Biotin-Ahx-Ub-VS probe labelling,USP9X,0.0455
same,log2 ratio of Biotin-Ahx-Ub-VS probe labelling,UniProt O00487,0.0127

# — the supplement of paper PMC11732987, “Enantioselective OTUD7B fragment discovery through chemoproteomics screening and high-throughput optimisation” (Communications Chemistry, 2025)
